# Source: PubChem BioAssay
# Active and inactive are the calls of the source.
# Legend:
# Albumin (Bos taurus) = Albumin (Bos taurus) (UniProt P02769); assay: compounds binding labelled BSA control protein – biochemical, small-molecule microarray, Alexa647 label, 635/667 nm fluorescence, artefact control for SMM control protein annotation, profiling panel (AID 1118); conditions: BSA-A647 binding, fluorescence 635 nm, higher = more signal;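 also: score merges 667 nm emission intensity and signal-to-noise per printed compound spot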
# Sequence of Albumin (Bos taurus) (P02769 whole entry, looked up): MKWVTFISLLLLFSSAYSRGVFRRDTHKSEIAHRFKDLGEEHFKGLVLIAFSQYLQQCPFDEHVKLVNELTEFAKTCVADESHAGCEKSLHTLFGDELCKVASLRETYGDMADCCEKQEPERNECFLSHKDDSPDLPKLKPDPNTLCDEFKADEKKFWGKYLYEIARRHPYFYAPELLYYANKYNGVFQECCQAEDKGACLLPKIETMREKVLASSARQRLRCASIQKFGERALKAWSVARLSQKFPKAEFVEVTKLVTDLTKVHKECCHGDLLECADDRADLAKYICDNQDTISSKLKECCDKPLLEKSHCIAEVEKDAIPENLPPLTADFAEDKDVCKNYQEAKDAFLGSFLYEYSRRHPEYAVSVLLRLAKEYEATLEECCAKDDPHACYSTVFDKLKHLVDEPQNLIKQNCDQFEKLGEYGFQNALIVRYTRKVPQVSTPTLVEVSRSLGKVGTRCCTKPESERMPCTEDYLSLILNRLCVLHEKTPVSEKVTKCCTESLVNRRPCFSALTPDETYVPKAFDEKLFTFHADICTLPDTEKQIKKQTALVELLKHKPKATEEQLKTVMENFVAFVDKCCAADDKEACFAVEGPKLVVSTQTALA
# [1] = probe aXIP binding to arrayed compounds – biochemical, NeuroSMM set, 635/667 nm fluorescence, primary screen (AID 1119); conditions: small-molecule microarray, higher = more signal, called active from +8 up or from −8 down;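 also: probe is the protein aXip251-270 applied at 1 µg/mL to compound-printed slides; binding of probe to printed compounds measured as 667 nm fluorescence plus signal to noise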
# [2] = probe aNOTCH3 binding on compound microarray – biochemical, small-molecule microarray, 635/667 nm fluorescence, primary screen (AID 1120); conditions: higher = more signal;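 also: probe is a biotin-tagged antibody raised against NOTCH3 rather than NOTCH3 protein; score merges spot fluorescence near 667 nm with spot signal to noise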
# [3] = probe aNOTCH2 binding on compound microarray – biochemical, small-molecule microarray, 635/667 nm fluorescence, primary screen (AID 1121); conditions: higher = more signal;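 also: score merges feature fluorescence read at 667 nm with its signal to noise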
# [4] = biological target: Carbonic anhydrase 2 (Homo sapiens) (UniProt P00918); assay: compounds binding carbonic anhydrase 2 – biochemical, small-molecule microarray, Alexa647-labelled CAII, profiling panel (AID 1122); conditions: CAII-A647 binding fluorescence, higher = more signal
# [5] = COS7 lysate on small-molecule microarray, probe aHis, 635 nm (AID 1123); conditions: COS7 cell lysate, fluorescence, higher = more signal;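 also: z-score combines 667nm fluorescence intensity with signal-to-noise per printed compound spot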
# [6] = probe aLAP1 signal on lysate-treated microarray – cell lysate, small-molecule microarray, COS7 lysate, primary screen (AID 1124); conditions: probe aLAP1, fluorescence, higher = more signal;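 also: lysate comes from COS7 cells expressing LAP1 and is applied at 0.3 µg/mL; score merges spot fluorescence near 667 nm with signal-to-noise over triplicate slides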
# Sam68 (KHDRBS1) = assay: compounds binding KHDRBS1 protein – biochemical, small-molecule microarray, 635 nm fluorescence, primary screen (AID 1125); conditions: higher = more signal;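 also: score merges 667 nm channel intensity with signal to noise over triplicate slides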
# [7] = test system: Chordin-like protein 2 (CHRDL2); assay: compounds binding chordin-like 2 – biochemical, small-molecule microarray, 635 nm fluorescence, primary screen (AID 1126); conditions: fluorescence 635 nm, higher = more signal;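 also: printed compound slides probed with Chrdl2 protein at 4 µg/mL for 1 h at 4 C; score merges 667 nm emission intensity with signal to noise over three replicate slides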
# [8] = biological target: Concanavalin-A (Canavalia ensiformis) (UniProt P02866); assay: compounds binding concanavalin A lectin – biochemical, small-molecule microarray, Alexa647 label, 635 nm, artefact control for SMM control protein annotation, primary screen (AID 1127); conditions: ConA-A647 binding fluorescence, higher = more signal;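 also: z combines 667 nm emission intensity with signal-to-noise across three replicate slides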
# Sequence of Concanavalin-A (Canavalia ensiformis) (P02866 whole entry, looked up): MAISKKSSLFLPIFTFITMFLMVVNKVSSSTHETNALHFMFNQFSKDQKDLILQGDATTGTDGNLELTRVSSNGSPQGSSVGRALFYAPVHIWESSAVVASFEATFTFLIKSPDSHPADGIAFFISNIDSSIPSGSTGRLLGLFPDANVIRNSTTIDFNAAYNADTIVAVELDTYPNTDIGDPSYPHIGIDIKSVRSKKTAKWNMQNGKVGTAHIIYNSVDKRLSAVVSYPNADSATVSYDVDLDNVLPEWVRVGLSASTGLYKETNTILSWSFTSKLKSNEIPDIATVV
Structure (SMILES),composite z-score (Albumin (Bos taurus)),composite Z-score [1],composite z-score [2],composite z-score [3],composite z-score [4],composite z-score [5],composite z-score [6],composite z-score (Sam68 (KHDRBS1)),composite z-score [7],composite z-score [8]
CO[C@H]1O[C@H](CO)[C@@H](OC(=O)Nc2cccc(F)c2)[C@H](OC(=O)Nc2ccccc2)[C@@H]1OC(=O)Nc1ccccc1,0.875,0.311 (inactive),0.138,0.003,0.555,2.54,1.02,1.3,-0.219,0.724
CCOC(=O)C[C@H]1[C@H](OC(=O)c2ccc(C(=O)c3ccccc3)cc2)[C@@H](NC(=O)CC(C)C)c2cc(OCCCO)ccc2N1C(=O)c1ccc2ccccc2n1,0.577,-0.86 (inactive),0.206,-0.114,0.232,1.21,0.323,1.29,0.448,1.12
COCCOC(=O)N1C(=O)[C@@]2(c3cc(C#CCC(C(=O)OC)C(=O)OC)ccc31)[C@H](C(=O)N1CCN(c3ncccn3)CC1)[C@H]1C(=O)O[C@H](c3ccccc3)[C@H](c3ccccc3)N1[C@@H]2c1ccccc1OCCO,-0.503,-0.444 (inactive),0.176,-0.147,0.347,0.928,0.698,1.29,1.09,1.13
COC(=O)[C@@]1(Cc2ccc(OC)cc2)[C@@H]2C(=CC(=O)[C@H]2CC(=O)C(=O)N2CCCC2)CN1C(=O)c1ccccc1,0.826,-0.0056 (inactive),0.132,-0.152,0.558,2.23,0.0014,-0.685,-0.694,0.0351
C#C[C@H](O[Si](C#Cc1ccc(Oc2ccccc2)cc1)(C(C)C)C(C)C)c1ccccc1,0.687,0.29 (inactive),0.0122,-0.0057,0.695,0.45,0.484,0.99,0.662,0.971
O=C1O[C@H](c2ccccc2)[C@H](c2ccccc2)N2[C@H]1[C@@H](C(=O)N1CCCCCCC1)[C@]1(C(=O)Nc3ccc(C#CCCO)cc31)[C@H]2c1ccccc1OCCO,0.536,10.7 (active),2.31,1.14,1.12,5.54,1.3,1.35,1.7,1.21
COc1ccc(C#Cc2ccc3c(c2)[C@]2(C(=O)N3)[C@H](C(=O)Nc3nc4ccccc4s3)[C@H]3C(=O)O[C@H](c4ccccc4)[C@H](c4ccccc4)N3[C@@H]2c2ccc(O)cc2)cc1,0.835,0.257 (inactive),1.29,0.158,0.406,2.65,0.641,1.31,0.172,1.12
COCCOC(=O)N1C(=O)[C@@]2(c3ccccc31)[C@H](c1ccc(O)cc1)N1[C@H](c3ccccc3)[C@H](c3ccccc3)OC(=O)[C@H]1[C@@H]2C(=O)Nc1nc2ccccc2s1,0.827,-0.434 (inactive),0.351,-0.0956,0.498,1.98,0.384,1.3,-0.172,1.2
COCCOC(=O)N1C(=O)[C@@]2(c3cc(C#CC4(O)CCCCCC4)ccc31)[C@H](c1ccc(OCCO)cc1)N1[C@H](c3ccccc3)[C@H](c3ccccc3)OC(=O)[C@H]1[C@@H]2C(=O)N1CCN(c2ncccn2)CC1,0.716,-0.232 (inactive),0.0026,-0.146,0.497,1.46,-0.163,1.3,0.34,1.13
CCCC[C@@H]1C[C@H]1[C@@H](NC(=O)C(C)(C)C)c1ccc(C(F)(F)F)cc1,0.315,-0.414 (inactive),-0.222,-0.0986,0.289,0.834,0.0265,-0.305,-2.05,-0.0101
COc1cc(C(O)C2C=CC3C(=O)NC(=O)C3N2Nc2ccccn2)cc(OC)c1OC (stereo not given),0.354,0.183 (inactive),-0.108,0.0339,0.749,2.43,-0.0653,0.466,0.361,0.585
COC(=O)C(CC#Cc1ccc2c(c1)[C@]1(C(=O)N2)[C@H](C(=O)Nc2nc3ccccc3s2)[C@H]2C(=O)O[C@H](c3ccccc3)[C@H](c3ccccc3)N2[C@@H]1c1ccc(O)cc1)C(=O)OC,0.646,0.298 (inactive),-0.0431,-0.0846,0.378,1.96,0.301,1.3,0.673,1.04
CC(C)N1C(=O)[C@@]2(Cc3ccccc31)c1ccccc1C(=O)N(Cc1ccccc1Cl)[C@H]2c1ccc(CO)cc1,-0.594,0.203 (inactive),-0.321,-0.152,-0.154,-0.472,-0.289,-0.162,-0.465,0.0302
CC(C)N1C(=O)C[C@@](C(=O)NCC(F)(F)F)(c2ccc([N+](=O)[O-])cc2)[C@H]1c1ccc(CO)cc1,0.0344,0.447 (inactive),-0.0636,-0.173,0.662,1.22,-0.0253,0.933,-0.035,0.688
CC(C)[Si]1(C(C)C)O[C@@H](c2ccccc2)c2cc(-c3ccc(-c4ccc(Cl)c(Cl)c4)o3)nc(-c3ccccc3)c21,0.473,-0.0194 (inactive),-0.0918,-0.133,0.233,0.308,0.0588,0.278,-0.432,0.989
Cc1ccccc1C(O)C1C=CC2C(=O)N(c3ccccc3)C(=O)C2N1Nc1ccc(C(C)C)cc1 (stereo not given),0.868,0.403 (inactive),0.344,-0.0983,0.304,2.1,0.68,1.15,-0.219,1.15
